# From PubChem BioAssay
# An excerpt weighted towards active compounds, which were near 7.5% of everything screened.
# HCMV inh: qHTS Assay for inhibitors of the human cytomegalovirus (HCMV); AID 1259415, 2018; activity change, negative = inhibition, % at 57.5 µM; 410,000 tested, 4.5% active; HFF cells, HCMV-luciferase reporter, 72 h; stronger effect = lower value; in the data active = activity change below about -60%; inconclusive = no clear call, values can overlap the other calls; inactive = above about -39%
#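 Screen run at 2 compound doses on HFFs infected with reporter HCMV, MOI 1 PFU/cell. Luciferase activity from cell lysates at 72 h post infection gave inhibition relative to buffer-only and Salinomycin wells.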
# FMDV inh: High Throughput Screening for Foot and Mouth Disease Virus Antivirals; Potency, µM (series often up to 57.9 µM), without a hit: top-dose activity change, negative = inhibition, usual class: inhibitors; FMDV antiviral cell-based qHTS; 410,000 tested, 1.2% active; calls by dose curve; tested in HEK293T cells; note: read-out not given here; potency is the fitted concentration of half-maximal effect; nearly all actives have a fitted effect of over 45% in size
# VACV mCherry inh: qHTS for Stage-Specific Inhibitors of Vaccinia Orthopoxvirus: mCherry Reporter Primary qHTS; Vaccinia virus mCherry reporter infection, fluorescence; Potency, µM (top dose mostly 36.5 µM), for inactives: at the highest dose activity change, negative = inhibition, hits mostly inhibitors; 310,000 tested, 0.63% active; AID 720579, 2013; calls by dose curve; tested in A549 cells; note: potency is the fitted concentration of half-maximal effect; nearly all actives have a fitted effect of over 35% in size
# HCV inhibitor: qHTS Assay for Inhibitors of Hepatitis C Virus (HCV); 340,000 tested, 3.4% active; Potency, µM (top dose mostly 41.8 µM), for inactives: top-dose activity change, negative = inhibition, actives largely listed as inhibitors; Huh7.5.1 HCVcc-Cre infection, luciferase reporter, 44 h; AID 651820, 2012; note: potency is the fitted concentration of half-maximal effect
#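 Cells (1,000/well) were plated 4 h before compound, then infected with HCVcc-Cre virus (~0.5 moi). After 44 h further culture, infection was read as luciferase luminescence following a 15 min substrate incubation at room temperature.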
# VACV Venus inh: qHTS for Stage-Specific Inhibitors of Vaccinia Orthopoxvirus: Venus Reporter Primary qHTS; Vaccinia virus Venus reporter expression, fluorescence; Potency, µM (titrated, usually from 36.5 µM), for inactives: top-dose activity change, negative = inhibition, actives largely listed as inhibitors; AID 720580, 2013; 330,000 tested, 0.46% active; calls by dose curve; tested in A549 cells; note: potency is the fitted concentration of half-maximal effect; nearly all actives have a fitted effect of over 30% in size
# FBPA Giardia inh: qHTS Assay for Inhibitors of Fructose-1,6-bisphosphate Aldolase from Giardia Lamblia | A8B2U2 | purified Giardia FBPA | Potency, µM (doses to about 59.6 µM), inactives show at the highest dose activity, negative = inhibition, most hits filed as inhibitors | 290,000 tested, 0.71% active; note: potency is the fitted concentration of half-maximal effect; nearly all actives have a fitted effect of over 55% in size
# Target sequence (A8B2U2 whole entry, looked up): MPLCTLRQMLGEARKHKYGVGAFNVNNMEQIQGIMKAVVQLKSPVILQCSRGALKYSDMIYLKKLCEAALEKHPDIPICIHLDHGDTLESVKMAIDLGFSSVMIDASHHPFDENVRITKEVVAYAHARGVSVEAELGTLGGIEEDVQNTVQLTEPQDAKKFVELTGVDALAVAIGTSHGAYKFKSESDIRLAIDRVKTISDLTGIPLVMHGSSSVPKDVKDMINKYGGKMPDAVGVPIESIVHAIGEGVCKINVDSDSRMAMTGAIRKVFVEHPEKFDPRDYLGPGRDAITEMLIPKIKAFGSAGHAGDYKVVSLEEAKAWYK
#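 Giardia FBPA (40 nM reagent) was preincubated 10 min at RT with compound (up to 57.5 uM final), then substrate plus GAPDH/TPI/NAD/arsenate coupling system with diaphorase/resazurin was added; resorufin fluorescence (525/598 nm) was read after 20 min.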
# * = called active by the depositor; i = inactive; ? = inconclusive; . = not tested or not shown; [ ] = dose if it differs, or a comment. Unless noted, calls come from the whole dose curve; as a rule, active = well fitted curve in the direction sought with a large enough effect; inconclusive = small, poorly fitted or top-dose-only effect, or another doubt; inactive = no such curve, though single readings can be large; an effect the other way counts as inactive or inconclusive. % is set by controls: 0 for no effect and ±100 for the full control effect.
SMILES,HCMV inh,FMDV inh,VACV mCherry inh,HCV inhibitor,VACV Venus inh,FBPA Giardia inh
CCOC(=O)c1nn(-c2ccc(OC)cc2)c(=O)c2c(N)scc12,-9.2,-22.2%,-10.7%,-22.9%,-9.1%,?
O=C(NCCS(=O)(=O)NCc1ccccc1)c1ccc2c(c1)OCO2,-3.4,5.1%,i,6.4%,-0.2%,.
CCOC(=O)c1c(NC(=O)C2C3CCC(O3)C2C(=O)O)sc(C)c1-c1ccc(C)cc1 (centres undefined),34.6,0.0%,.,-17.1%,11.2µM*,?
COc1ccccc1OCC(=O)Nc1c2c(nn1-c1ccccc1)CS(=O)(=O)C2,12.4,17.3%,-10.2%,-6.6%,-1.5%,.
CN1CCN(Cc2c(O)ccc3cc(Br)ccc23)CC1,-68.8*,0.0%,?,-11.9%,-15.2%,-17.3%
O=C(c1cc(COc2cccc(C(F)(F)F)c2)on1)N1C[C@H]2CC[C@H]1C2,-13.1,0.6%,i,-20.8%,-12.9%,.
Cc1ccc(/C=C/C(=O)OC(C)C(=O)Nc2ncc(Cl)cc2Cl)o1 (centres undefined),-98.1*,-24.2%,-15.7%,-4.3%,-4.8%,2.9%
O=[N+]([O-])c1cc(C(F)(F)F)ccc1N1CCN(S(=O)(=O)c2ccc3ccccc3c2)CC1,-69.0*,?,.,6.31µM*,?,0.6%
Cn1nnc2c[n+](CC(=O)c3ccc4ccccc4c3)cc(Br)c21,-96.7*,?,?,?,?,-22.2%
COc1ccc(Cl)cc1-n1c(/C=C/c2cccc3ccccc23)nc2ccccc2c1=O,3.8,-22.4%,-20.1%,.,-18.9%,.
O=C(CN1C(=O)c2ccccc2S1(=O)=O)c1cccc(Br)c1,-31.7,10µM*,i,-2.7%,-10.5%,.
Cc1cccc2c1-c1sc(C(=O)NCCCN3CCCC(C)C3)cc1CO2 (centres undefined),-23.5,-11.3%,.,11.2µM*,.,3.1%
COc1ccc(OC)c(CCNC(=O)c2cccc(NC(=O)C3=C(C)OCCS3)c2)c1,-13.3,-2.4%,-1.0%[7.34 µM],11.2µM*,0.8%[7.34 µM],.
Cc1c(NC(=O)C(C)OC(=O)c2ccc([N+](=O)[O-])cc2Cl)c(=O)n(-c2ccccc2)n1C (centres undefined),-8.0,0.3%,-13.9%,7.1%,-12.4%,.
O=C(Nc1ccc(Cl)cc1)Nc1nnc(CSCc2ccccc2)s1,-70.2*,0.0%,i,5.2%,-12.5%,2.2%
O=S1(=O)N=C(N/N=C/c2ccccn2)c2ccccc21,31.4,-12.5%,-19.0%,-0.8%,-12.3%,?
Cc1ccc2c(c1)[C@H]1[C@H](CO2)[C@H](c2ccccc2)[C@]2(C)C(=O)Nc3ccc(F)cc3C(=O)N12,-28.8,?,-14.9%,?,?,.
CCCOc1ccc(C(=O)N2CC3(CC(c4cccc(NC(=O)[C@@H]5CCC(=O)N5)c4)=NO3)C[C@H]2C(=O)NC2(C(N)=O)CC2)cc1 (some centres undefined),-64.4*,-15.1%,i,2.0%,-4.0%,1.4%
Cc1ccc(-c2nn3c(C)nnc3s2)cc1NCc1c(F)cccc1Cl,-76.1*,.,i,?,0.0%,1.0%
Cc1ccc(S(=O)(=O)N2CCCCC2)cc1NC(=O)c1c(-c2ccccc2)noc1C,16.2,-15.8%,.,10.5%,.,.
CCOC(=O)C1CCCN(CC(=O)Nc2c(F)c(F)c(F)c(F)c2F)C1 (centres undefined),4.3,5.1%,-8.8%,10.8%,5.2%,3.8%
COc1ccc(/C=C2\SC(=S)N(CCCC(=O)N3CCCCC3CCO)C2=O)cc1 (centres undefined),-99.8*,-15.6%,.,-15.2%,.,.
COc1cc([N+](=O)[O-])c2ncsc2c1,7.6,-3.5%,-13.9%,1.8%,-9.1%,-9.1%
CC(C)C(=O)N1CCCCCCN1C(=O)C(C)C,-9.8,-7.3%,i,.,-4.9%,.
COc1ccc(CNS(=O)(=O)c2ccc(C3CNC(=O)C3)cc2)cc1 (centres undefined),35.4,.,-0.5%,3.16µM*,-3.3%,5.7%
SMILES,HCMV inh,FMDV inh,VACV mCherry inh,HCV inhibitor,VACV Venus inh,FBPA Giardia inh
NC(=O)CSc1nc2c(c(=O)n1-c1ccccc1)C1(CCCCC1)Cc1ccccc1-2,-93.4*,20µM*,i,0.1%,-24.7%,-1.2%
Cc1cc(C(=O)CSc2nnc(-c3cccc(F)c3)n2N)c(C)n1Cc1ccc2c(c1)OCO2,-83.5*,?,.,12.6µM*,.,6.9%
CC(=O)C1=C(O)C(=O)N(c2ccc(Br)cn2)C1c1cccc([N+](=O)[O-])c1 (centres undefined),-104.9*,-20.6%,.,11.8%,.,-1.9%
Cc1ccccc1CN1CCCC(C(=O)Nc2ccc(-c3ccn[nH]3)cc2)C1 (centres undefined),-63.3*,-19.1%,?,?,?,.
O=C(O)c1cccc(N/N=C/c2cccs2)c1,-27.6,2.24µM*,-5.4%,9.5%,-6.3%,14.3%
N#Cc1cn(CCCOc2ccccc2)c2ccccc12,-24.0,-4.0%,.,?,-23.7%,0.6%
O=C(N[C@@H]1c2ccccc2C2(CCN(Cc3c(O)ccc4ccccc34)CC2)[C@H]1O)c1ccccc1,.,13.3%,-5.8%,.,0.0%,.
COc1ccc2c(c1)OC[C@H]1[C@H]2N2C(=O)c3cc(F)ccc3NC(=O)[C@@]2(C)[C@H]1c1ccccc1,0.5,0.0%,?,11.2µM*,?,.
CCN(CC)CCNC(=O)c1ccc2c(c1)N(Cc1ccccc1)C(=O)c1ccccc1S2=O (centres undefined),-69.7*,-20.2%,-15.5%,.,-9.4%,.
Cc1ccc(S(=O)(=O)N2CCN(c3ccnc(-c4cccs4)n3)CC2)cc1,.,.,i,.,-23.7%,.
CC(=O)Nc1ccc(NC(=O)CCCN2C(=O)C(c3ccccc3)Oc3cccnc32)cc1 (centres undefined),19.0,-9.7%,-29.4%,.,-11.0%,.
Cc1ccc2[nH]c3c(c2c1)CCc1cn[nH]c1-3,17.4,43.1%,-22.7%,14.1µM*,-14.8%,?
Cc1nn(C(C)C)c(C)c1CN1CCC(C(=O)Nc2cccc(-c3cccc(F)c3)c2)CC1,30.5,-17.1%,.,10µM*,.,-5.1%
O=C(COC(=O)CNS(=O)(=O)c1c(F)cccc1F)NC(=O)NC1CCCCC1,-17.8,-10.1%,.,-3.8%,.,.
Cc1cnc(C(=O)NCC(=O)Nc2ccccc2Br)cn1,-11.1,11.5%,-10.3%,?,-1.3%,.
Cc1ccc(-c2nc(-c3ccccc3)no2)cc1,15.2,11.2µM*,-16.6%,9.7%,-6.1%,5.6%
OCC1OC(n2ccc3c2ncn2ncnc32)C(O)C1O (centres undefined),-94.9*,?,?,.,?,.
Cc1ccnc(NC(c2ccccc2F)c2ccc3cccnc3c2O)c1 (centres undefined),-76.8*,-9.9%,15.8µM*,.,?,.
Cc1cc(Nc2ccccc2)c2c([N+](=O)[O-])cc(C)c(C)c2n1,-81.0*,-17.6%,.,?,-23.7%,3.9%
